Rows were chosen to be rich in hits. Some 12% of all compounds tested hit in one or more screens of this group.
BAZ2B inh: qHTS Assay for Inhibitors of BAZ2B | Potency, µM (titrated, usually from 114 µM), inactives show top-dose activity change, negative = inhibition, usual class: inhibitors | Bromodomain adjacent to zinc finger domain protein 2B (Homo sapiens), Q9UIF8 | AlphaScreen BAZ2B-H3K14Ac peptide displacement | 360,000 tested, 4.4% active; further: potency means the concentration at half of the fitted maximal effect; on the % scale 0 is the no-effect control and ±100 the full control effect; nearly all actives have a fitted effect of over 60% in size
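BAZ2B (50 nM) with biotin-H3(5-23)K14Ac peptide (50 nM) in PBS pH 7.4, 0.01% Tween-20, preformed 30 min, then compound 30 min at room temperature; top concentration 110uM. AlphaScreen streptavidin donor/nickel chelate acceptor beads (10 ug/mL final), 20 min dark, signal read.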
G9a inh: qHTS Assay for Inhibitors of Histone Lysine Methyltransferase G9a. Histone-lysine N-methyltransferase EHMT2 (Homo sapiens), Q96KQ7. G9a H3K9 monomethylation, AlphaScreen, 2 h. 350,000 tested, 8.8% active. Potency, µM (doses to about 102 µM), without a hit: top-dose activity, negative = inhibition, most hits filed as inhibitors. AID 504332, 2011; further: potency means the concentration at half of the fitted maximal effect; on the % scale 0 is the no-effect control and ±100 the full control effect; nearly all actives have a fitted effect of over 75% in size
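Readings reflect AlphaScreen signal from monomethyl-H3K9 antibody detection. HMT at 20 nM; substrate b-H3K9 500 nM; cofactor SAM 20 uM; 2 h RT reaction; compounds tested as titrations in qHTS with 15 min preincubation.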
PLK1 PBD inh: qHTS for Inhibitors of PLK1-PDB (polo-like kinase 1 - polo-box domain): Primary Screen; Serine/threonine-protein kinase PLK1 (Homo sapiens), P53350; Plk1 PBD binding of FITC phosphopeptide, fluorescence polarization; Potency, µM, without a hit: max response, negative = inhibition, actives largely listed as inhibitors; 360,000 tested, 2.8% active; AID 720504, 2013; further: potency means the concentration at half of the fitted maximal effect; series mostly up to about 57 µM; on the % scale 0 is the no-effect control and ±100 the full control effect; nearly all actives have a fitted effect of over 65% in size
PI5P4K alpha inh: qHTS for Inhibitors of phosphatidylinositol 5-phosphate 4-kinase (PI5P4K). PI5P4Kalpha enzyme, ADP-Glo luminescence, 60 min; active compounds read low. max response, %. Phosphatidylinositol 5-phosphate 4-kinase type-2 alpha (Homo sapiens), P48426. 330,000 tested, 1.2% active; active means max response of -50% or lower; inconclusive means between -30% and -50%; inactive means -30% or higher; further: value at the top dose of about 77 µM; on the % scale 0 is the no-effect control and ±100 the full control effect
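qHTS, 1536-well: enzyme/substrate mix, compound by pin tool, 5 microM ATP final; RT 60 min; ADP-Glo reagents 1 (45 min) then 2 (30 min); luminescence.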
JMJD2A Tudor inh: qHTS Assay for Inhibitors of JMJD2A-Tudor Domain | Lysine-specific demethylase 4A (Homo sapiens), O75164 | AlphaScreen JMJD2A-Tudor / H3K4me3 peptide binding | Potency, µM (highest dose often 114 µM), for the others: top-dose activity change, negative = inhibition, most hits filed as inhibitors | 390,000 tested, 4.4% active; further: potency means the concentration at half of the fitted maximal effect; on the % scale 0 is the no-effect control and ±100 the full control effect; nearly all actives have a fitted effect of over 50% in size
Target sequence (O75164 whole entry, looked up, the tested form may be a part): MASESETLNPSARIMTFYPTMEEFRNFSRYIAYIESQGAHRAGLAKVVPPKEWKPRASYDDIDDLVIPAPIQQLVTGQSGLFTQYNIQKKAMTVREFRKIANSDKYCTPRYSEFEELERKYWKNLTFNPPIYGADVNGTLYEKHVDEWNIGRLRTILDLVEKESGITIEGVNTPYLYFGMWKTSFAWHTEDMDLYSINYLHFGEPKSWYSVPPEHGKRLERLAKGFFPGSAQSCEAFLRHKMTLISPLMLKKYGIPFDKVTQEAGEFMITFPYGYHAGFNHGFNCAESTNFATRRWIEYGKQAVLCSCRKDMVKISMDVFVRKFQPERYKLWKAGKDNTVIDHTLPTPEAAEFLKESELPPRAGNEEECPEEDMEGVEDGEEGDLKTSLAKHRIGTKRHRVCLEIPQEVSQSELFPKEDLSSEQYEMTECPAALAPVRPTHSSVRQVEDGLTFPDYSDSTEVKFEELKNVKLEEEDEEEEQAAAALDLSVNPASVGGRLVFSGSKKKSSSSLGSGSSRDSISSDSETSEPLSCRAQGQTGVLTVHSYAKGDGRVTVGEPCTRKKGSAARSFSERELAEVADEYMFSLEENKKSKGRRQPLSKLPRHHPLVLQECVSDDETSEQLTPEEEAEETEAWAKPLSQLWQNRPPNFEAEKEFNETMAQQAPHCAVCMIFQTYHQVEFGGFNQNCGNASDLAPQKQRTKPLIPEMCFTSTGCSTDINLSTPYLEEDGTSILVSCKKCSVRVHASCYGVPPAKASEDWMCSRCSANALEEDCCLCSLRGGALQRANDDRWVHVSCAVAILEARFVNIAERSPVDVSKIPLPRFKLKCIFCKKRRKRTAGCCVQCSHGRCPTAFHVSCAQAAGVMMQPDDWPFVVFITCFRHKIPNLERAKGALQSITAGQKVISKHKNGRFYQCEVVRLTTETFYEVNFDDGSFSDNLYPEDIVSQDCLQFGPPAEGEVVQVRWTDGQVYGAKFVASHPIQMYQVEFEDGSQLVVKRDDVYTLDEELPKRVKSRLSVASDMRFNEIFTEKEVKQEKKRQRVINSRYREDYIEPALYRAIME
HP1b binding inh: HTS for Inhibitors of HP1-beta Chromodomain Interactions with Methylated Histone Tails | Chromobox protein homolog 1 (Homo sapiens), P83916 | AID 540317, 2011 | 390,000 tested, 0.56% active | AlphaScreen HP1-beta / biotin-H3K9me3 peptide binding | Potency, µM (series often up to 114 µM), for the others: at the top dose activity change, negative = inhibition, hits mostly inhibitors; further: potency means the concentration at half of the fitted maximal effect; nearly all actives have a fitted effect of over 70% in size
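HP1-beta protein (50 nM final) preincubated 30 min at room temperature with biotinylated H3(1-18)K9me3 peptide (50 nM) in PBS pH 7.4, 0.01% Tween-20, then compound added for 30 min. AlphaScreen streptavidin donor/nickel chelate acceptor beads (10 ug/mL final), 30 min dark, luminescence read.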
* = called active by the depositor; [ ] = dose if it differs, or a comment. Unless noted, the call rests on the fitted dose curve; in most records, active means well fitted curve in the direction sought with a large enough effect; inconclusive means small, poorly fitted or top-dose-only effect, or another doubt; inactive means no such curve, though single readings can be large; an effect the other way counts as inactive or inconclusive.

CC(C)N(C)CCOC(=O)c1ccccc1Cl was read as BAZ2B inh inconclusive, G9a inh -7%[59 µM], PLK1 PBD inh -10%, PI5P4K alpha inh -6, JMJD2A Tudor inh -4% and HP1b binding inh 17%.
O=C(Nc1ccccc1)Nc1nccs1 was read as BAZ2B inh inconclusive, G9a inh 8%[0.501 µM], PLK1 PBD inh -5%, PI5P4K alpha inh inconclusive, JMJD2A Tudor inh inconclusive and HP1b binding inh 26%.
`Cc1ccc(NNC2CC(=O)N(c3cccc(Cl)c3)C2=O)cc1` (stereo not drawn) gave BAZ2B inh inconclusive, G9a inh 10µM*, PLK1 PBD inh -15%, PI5P4K alpha inh 0, JMJD2A Tudor inh -33% and HP1b binding inh 35%.
For Cc1[nH]c2ccccc2c1C1(O)C(=O)N(Cc2ccccc2)c2ccc(Cl)cc21 (stereo not drawn) the results were BAZ2B inh inconclusive, G9a inh inconclusive, JMJD2A Tudor inh inconclusive and HP1b binding inh -11%.
`CCOC(=O)CNC(=O)CSc1nc(-c2ccccc2)ns1` gave BAZ2B inh -5%, G9a inh 10µM*, PLK1 PBD inh 13µM*, PI5P4K alpha inh inconclusive, JMJD2A Tudor inh -12% and HP1b binding inh -24%.
COc1cc(C(=O)N2CCCCCCC2)cc(OC)c1OC was read as G9a inh -3%[12.7 µM].
Screening CCC(=C(c1ccc(OC)cc1)c1ccc(OC)cc1)c1cn(CC(O)CN2CCN(C)CC2)c2ccccc12 (stereo not drawn) returned BAZ2B inh 45µM*, G9a inh 40µM*, PLK1 PBD inh 0%, PI5P4K alpha inh 5, JMJD2A Tudor inh 28µM* and HP1b binding inh 50µM*.
`O=C(CNC(=O)c1cccc(F)c1)N/N=C/c1ccc(O)c([N+](=O)[O-])c1` gave BAZ2B inh -2%, G9a inh -21%, PLK1 PBD inh 2%, PI5P4K alpha inh -72*, JMJD2A Tudor inh -10% and HP1b binding inh 12%.
For COC(Cn1c2c(c3cc(C)ccc31)CCCC2NCc1ccccc1)OC (stereo not drawn) the results were BAZ2B inh 40µM*, G9a inh 45µM*, PLK1 PBD inh -17%, PI5P4K alpha inh 1, JMJD2A Tudor inh inconclusive and HP1b binding inh 4%.
Screening CCc1ccccc1NC(=O)CN1CCCN(Cc2cc(C)ccc2C)S1(=O)=O returned BAZ2B inh -2%, G9a inh inconclusive, JMJD2A Tudor inh 14% and HP1b binding inh 50%.
For COC(=O)/C=C1\SC(=Nc2ccccc2)NC1=O the results were BAZ2B inh -2%, G9a inh 2%[59 µM], PLK1 PBD inh -6%, PI5P4K alpha inh -3, JMJD2A Tudor inh -11% and HP1b binding inh 29%.
`O=[N+]([O-])c1cc(-c2nc(-c3ccccc3)no2)ccc1N1CCOCC1` gave BAZ2B inh -2%, G9a inh -42%[59 µM], JMJD2A Tudor inh -13% and HP1b binding inh 39%.
`O=C(NNC(=S)Nc1ccc(Br)cc1)c1ccccc1Br` gave BAZ2B inh -21%, G9a inh 7.9µM*, PLK1 PBD inh -18%, PI5P4K alpha inh -20, JMJD2A Tudor inh -22% and HP1b binding inh -14%.
For Cc1[nH]c2ccccc2c1/C=N/NC(=O)CNC(=O)c1cccs1 the results were BAZ2B inh -11%, G9a inh 26%, PLK1 PBD inh 2%, PI5P4K alpha inh -2, JMJD2A Tudor inh -3% and HP1b binding inh 20%.
COc1ccc(-n2c(CN3CCC(C(N)=O)CC3)nc3ccc([N+](=O)[O-])cc3c2=O)c(OC)c1 was read as BAZ2B inh inconclusive, G9a inh 56µM*, PLK1 PBD inh -9%, PI5P4K alpha inh 2, JMJD2A Tudor inh -19% and HP1b binding inh 33%.
Screening O=C(Nc1ccc(F)c(Cl)c1)N1CC=C(c2c[nH]c3ccccc23)CC1 returned BAZ2B inh inconclusive, G9a inh inconclusive, JMJD2A Tudor inh inconclusive and HP1b binding inh -10%.
Screening CCc1nc2ccc(C(=O)Nc3ccc4c(c3)OCC(=O)N4)cn2c1N(CC)Cc1cccc(Br)c1 returned PLK1 PBD inh -11% and PI5P4K alpha inh -20.
N#Cc1ccc(CN2CC[C@@]3(CCCN(C(=O)c4cccc(F)c4)C3)C2)cc1 was read as G9a inh 5%[12.7 µM].
For CC1=C(C#N)c2nc(N)c(C#N)c(C)c2/C1=C\c1ccc(-c2ccccc2C(=O)O)o1 the results were BAZ2B inh 13µM*, G9a inh 7.9µM*, PLK1 PBD inh 27µM*, PI5P4K alpha inh -72*, JMJD2A Tudor inh 35µM* and HP1b binding inh 45µM*.
For CCCNC(=O)c1nnsc1S(=O)c1ccc(Cl)cc1 (stereo not drawn) the results were BAZ2B inh -2%, G9a inh 25µM*, PLK1 PBD inh 0.75µM*, PI5P4K alpha inh inconclusive, JMJD2A Tudor inh -18% and HP1b binding inh -15%.
CCOC(=O)c1ccc(-n2c(CN(CC)CC)nc3ccc([N+](=O)[O-])cc3c2=O)cc1 was read as G9a inh 10µM*, PLK1 PBD inh inconclusive, PI5P4K alpha inh -27, JMJD2A Tudor inh inconclusive and HP1b binding inh 23%.
For COc1cccc(C(c2sc3nc(-c4ccco4)nn3c2O)N2CCCC2)c1 (stereo not drawn) the results were BAZ2B inh -21%, G9a inh 14µM*, JMJD2A Tudor inh -18% and HP1b binding inh 18%.
`COC(=O)c1ccc(Oc2c(Cl)cccc2[N+](=O)[O-])cc1` gave BAZ2B inh inconclusive, G9a inh -14%[59 µM], PLK1 PBD inh 21µM*, PI5P4K alpha inh -1, JMJD2A Tudor inh inconclusive and HP1b binding inh inconclusive.
Nc1nnc(-c2ccc(F)cc2)s1 was read as BAZ2B inh -8%, G9a inh -2%[0.501 µM], PLK1 PBD inh -10%, JMJD2A Tudor inh -6% and HP1b binding inh 13%.
Screening Cc1cc2nc(CO)[nH]c2cc1C returned BAZ2B inh -5%, G9a inh 18%, PLK1 PBD inh 3%, PI5P4K alpha inh 1, JMJD2A Tudor inh -9% and HP1b binding inh 60%.
CC(NC(=O)c1cccc(S(=O)(=O)N2CCN(Cc3ccccc3)CC2)c1)c1ccc(Cl)cc1 (stereo not drawn) was read as BAZ2B inh -1%, G9a inh -40%, PLK1 PBD inh -10%, PI5P4K alpha inh 6, JMJD2A Tudor inh -16% and HP1b binding inh -3%.
For COc1cccc2c(C)nc(Nc3nc(CSc4nnc(C)s4)cc(=O)[nH]3)nc12 the results were BAZ2B inh -1%, G9a inh -21%[12.7 µM], PLK1 PBD inh 24µM*, PI5P4K alpha inh -17, JMJD2A Tudor inh inconclusive and HP1b binding inh inconclusive.
`Cc1ccc(CSCC2Nc3ccc(C(=O)N4CCN(c5cccc(C)c5)C(C)C4)cc3NC2=O)cc1` (stereo not drawn) gave BAZ2B inh -30%[57.1 µM] and G9a inh 7.1µM*.

Screening data from PubChem.
